Screens as filed in PubChem BioAssay.
HepG2 tox: counter-screen for TGF-b inhibitors: cytotoxicity in HepG2 cells; HepG2 CAGA-GFP viability, ATP luminescence, 18 h; Potency, µM (highest dose often 46.1 µM), for inactives: at the highest dose activity change, negative = cytotoxicity, actives largely listed as cytotoxic; 410,000 tested, 0.76% active; AID 588856
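HepG2 CAGA-GFP cells (1000/well, DMEM with 1% FBS) received compound, then TGF-beta at 500 pg/mL final, and were incubated 18 hours at 37 degrees C. Viability was read by CellTiter-Glo luminescence. Media-only wells were set as complete cell-killing and DMSO as no toxicity.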
TGFb inhibitor: inhibitors of TGF-b signaling; 410,000 tested, 1.2% active; HepG2 CAGA-GFP TGF-b/SMAD3 reporter, GFP fluorescence, 18 h; TGF-beta stimulated, 500 pg/mL final; Potency, µM (doses to about 46.1 µM), for the others: top-dose activity, negative = inhibition, most hits filed as inhibitors; also: % is scaled to controls: 0 for no effect and ±100 for the full control effect; nearly all actives have a fitted effect of over 65% in size
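Using HEPG2 CAGA-GFP reporter cells at 1000 cells/well, we pinned test compounds, stimulated with recombinant TGF-beta (500 pg/mL final) and measured total well GFP after 18 h.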
TDP1 cell CPT: growth inhibition of DT40 Tdp1-/-;hTDP1 cells with camptothecin (screen for TDP1 inhibitors) | Potency, µM (doses to about 46.2 µM), inactives show at the top dose activity change, negative = growth inhibition, usual class: inhibitors | AID 686979 | 420,000 tested, 12% active | chicken DT40 Tdp1-/-;hTDP1 cells + 20 nM CPT, ATP luminescence, 48 h; also: % is scaled to controls: 0 for no effect and ±100 for the full control effect; nearly all actives have a fitted effect of over 55% in size
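Chicken DT40 Tdp1-/- cells stably complemented with human TDP1 were seeded at 400 cells/well in medium containing 20 nM camptothecin, exposed to pin-transferred compounds, and grown at 37 °C for at least 48 hr. Viability was read as ATP luminescence.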
HT1080NT lethal: kills 2HG-producing HT-1080-NT fibrosarcoma cells | HT-1080-NT fibrosarcoma viability, CellTiter-Glo ATP luminescence, 48 h | Potency, µM (highest dose often 46.1 µM), without a hit: at the highest dose activity, negative = less viability, most hits filed as cytotoxic | 360,000 tested, 1.6% active | AID 686970;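 also: NT is the 2HG producing partner of a matched IDH1 knockdown line; 0% = DMSO-treated cells and -100% = media-only wells without cells; nearly all actives have a fitted effect of over 55% in size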
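Luminescent CellTiter-Glo readout after 48 hours of compound exposure at 37 degrees C defined viability of HT-1080-NT cells. Activity was normalized to DMSO wells and cell-free media wells; concentration-response curves were fitted and assigned curve classes.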
DT40 TDP1 no CPT: qHTS for Inhibitors of human tyrosyl-DNA phosphodiesterase 1 (TDP1): qHTS in cells in absence of CPT; DT40 Tdp1-/- hTDP1 cells, no CPT, ATP luminescence, 48 h; Potency, µM (doses to about 46.2 µM), inactives show at the top dose activity change, negative = growth inhibition, hits mostly inhibitors; 420,000 tested, 15% active; AID 686978, 2013; also: % is scaled to controls: 0 for no effect and ±100 for the full control effect; nearly all actives have a fitted effect of over 55% in size
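Readout: luminescence from CellTiter-Glo after 30 min in the dark at RT. Cells: DT40 Tdp1-/- with stable hTDP1, 400/well. Exposure: compounds alone, ≥48 hr, 37 °C.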
HT1080 IDH1KD tx: toxicity to HT-1080 IDH1 knockdown cells (counter line); HT-1080 IDH1 knockdown viability, ATP luminescence, 48 h; Potency, µM (series often up to 46.1 µM), for the others: at the highest dose activity, negative = toxicity, hits mostly cytotoxic; 360,000 tested, 2% active;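 also: 0% = DMSO wells and -100% = cell-free medium wells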
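Using the IDH1-knockdown HT-1080 line run in the same batch and compound series as the NT line, viability after 48 h at 37 °C was determined by CellTiter-Glo luminescence and expressed as % activity.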
Numbers without * were called inactive; [ ] = another dose, or the depositor's remark. An excerpt weighted towards active compounds, which were near 17% of everything screened. Calls follow the shape of the dose curve; as a rule, active = well fitted curve in the direction sought with a large enough effect; inconclusive = small, poorly fitted or top-dose-only effect, or another doubt; inactive = no such curve, though single readings can be large; an effect the other way counts as inactive or inconclusive. Potency is read from the fitted curve at half-maximal effect.

What do the screens show for `CC(C)c1ccc(NC(=O)CSC2=Nc3ccccc3C3=NC(CCC(=O)NCc4cccs4)C(=O)N23)cc1` (stereo not drawn)?
HepG2 tox: -5%; TGFb inhibitor: 9%; TDP1 cell CPT: 23µM*; DT40 TDP1 no CPT: 26µM*

Results for CC(C)(C)c1nnc(NS(=O)(=O)c2cc(Cl)ccc2Cl)s1 ?
HepG2 tox: -5%; TGFb inhibitor: -28%; TDP1 cell CPT: -19%; HT1080NT lethal: -1%; DT40 TDP1 no CPT: 4%; HT1080 IDH1KD tx: -2%

How did CCCCN(CC)CCNC(=O)C1CCN(S(=O)(=O)c2cccc3nsnc23)CC1 do in these assays?
HepG2 tox: -5%; TGFb inhibitor: 6%; TDP1 cell CPT: 7%; HT1080NT lethal: 1%; DT40 TDP1 no CPT: 2%; HT1080 IDH1KD tx: 12%

What do the screens show for `Cc1ccc(NC2=C(NC(=O)c3ccccc3)C(=O)c3ccccc3C2=O)cc1Cl`?
HepG2 tox: 16µM*; TGFb inhibitor: 11µM*; TDP1 cell CPT: 8.2µM*; HT1080NT lethal: -18%; DT40 TDP1 no CPT: 21µM*; HT1080 IDH1KD tx: -16%

What do the screens show for `Cc1cccc(NC(NC(=O)Cc2ccccc2)C(Cl)(Cl)Cl)c1` (stereo not drawn)?
HepG2 tox: 2%; TGFb inhibitor: -29%; TDP1 cell CPT: 18µM*; HT1080NT lethal: 2%; DT40 TDP1 no CPT: 21µM*; HT1080 IDH1KD tx: 1%

What do the screens show for `O=C(CSc1nc(-c2cccs2)cc(C(F)(F)F)n1)Nc1cc(OCC(F)(F)F)cc([N+](=O)[O-])c1`?
HepG2 tox: 19%; TGFb inhibitor: -5%; TDP1 cell CPT: inconclusive; HT1080NT lethal: inconclusive; DT40 TDP1 no CPT: 18µM*; HT1080 IDH1KD tx: 16µM*

What do the screens show for `CC(=O)N1N=C(c2ccc3ccccc3c2)OC1(C)C`?
HepG2 tox: 2%; TGFb inhibitor: 6%; TDP1 cell CPT: 18µM*; HT1080NT lethal: 0%; DT40 TDP1 no CPT: inconclusive; HT1080 IDH1KD tx: 3%

What do the screens show for `S=C(NCCc1ccccc1)Nc1ccccn1`?
HepG2 tox: -18%; TGFb inhibitor: -7%; TDP1 cell CPT: 6.5µM*; HT1080NT lethal: 3%; DT40 TDP1 no CPT: 18µM*; HT1080 IDH1KD tx: -1%

What do the screens show for `CC/C(C)=N\N=C\c1c(O)n(CC)c2cc(C3=NNC(=O)CC3)ccc12`?
HepG2 tox: 6%; TGFb inhibitor: 33%; TDP1 cell CPT: 10µM*; HT1080NT lethal: -5%; DT40 TDP1 no CPT: 6.5µM*; HT1080 IDH1KD tx: -1%

What do the screens show for `COc1cc(C2Nc3ccc4ncccc4c3C3=C2C(=O)CCC3)ccc1O` (stereo not drawn)?
HepG2 tox: -11%; TGFb inhibitor: 5%; TDP1 cell CPT: 5.8µM*; HT1080NT lethal: inconclusive; DT40 TDP1 no CPT: 3.7µM*; HT1080 IDH1KD tx: 5.8µM*

How did O=C1N/C(=N\N=C\c2cccs2)SC1Cc1ccc(Cl)cc1 (stereo not drawn) do in these assays?
HepG2 tox: -26%; TGFb inhibitor: -19%; TDP1 cell CPT: inconclusive; HT1080NT lethal: 18µM*; DT40 TDP1 no CPT: inconclusive; HT1080 IDH1KD tx: 23µM*

What do the screens show for `Cc1cccc(NC(=O)c2cccc(N3C(=O)CCC3=O)c2)c1`?
HepG2 tox: 2%; TGFb inhibitor: 6%; TDP1 cell CPT: -7%; HT1080NT lethal: 3%; DT40 TDP1 no CPT: 18%; HT1080 IDH1KD tx: 7%

What do the screens show for `Oc1ccc2ccccc2c1CN1CCN(c2ccccc2)CC1`?
HepG2 tox: 1%; TGFb inhibitor: -8%; TDP1 cell CPT: -3%; HT1080NT lethal: 6%; DT40 TDP1 no CPT: -20%; HT1080 IDH1KD tx: -2%
